# Measurements published in PubChem BioAssay AID493216 (National Center for Advancing Translational Sciences (NCATS), 2011).
# Active and inactive are the calls of the source. Calls come from the whole dose curve.
# Target: Polyunsaturated fatty acid lipoxygenase ALOX12 (Homo sapiens) (UniProt P18054)
# Assay: Inhibitors of 12-hLO (12-human lipoxygenase): Cuvette-Based Hit Assay for Validation of Followup Compounds
# Conditions: purified 12-hLO, cuvette absorbance 234 nm
# Description: The enzyme activity of 12-hLO was determined by a direct measurement of product formation by monitoring the absorbance at 234 nm in a 2 mL cuvette. IC50 values of inhibitors were obtained by measuring the enzymatic rate at a variety of concentrations (Carroll et al, Segraves et al). This assay was used to validate actives or inconclusive putative inhibitors identified in the primary screen (see related BioAssay AIDs). Assay Provider: Holman, T.R., University of California, Santa Cruz Screening Center PI: Austin, Christopher P. Screening Center: NIH Chemical Genomics Center
# For control experiments, 2 mL of substrate buffer (10 uM arachidonic acid / 25 mM HEPES / 0.01% (v/v) Triton X-100, pH 8.0) was aliquoted in a cuvette with a magnetic stir bar. After equilibrium was ensured, an aliquot of inhibitor solvent was added (DMSO), and equilibrium was once again assured. The reaction was started by adding enzyme to the cuvette and the reaction was followed until completed. The inhibition experiments were performed as above, except the actual inhibitory compound was added instead of vehicle. To achieve an IC50, typically 5 concentrations of the inhibitor were studied. If the inhibitor concentration was constant, then five different reaction volumes were used. […] 3; No change in absorbance ensured. […] 5; No change in absorbance ensured. […]
# Sequence of Polyunsaturated fatty acid lipoxygenase ALOX12 (Homo sapiens) (P18054 whole entry, looked up): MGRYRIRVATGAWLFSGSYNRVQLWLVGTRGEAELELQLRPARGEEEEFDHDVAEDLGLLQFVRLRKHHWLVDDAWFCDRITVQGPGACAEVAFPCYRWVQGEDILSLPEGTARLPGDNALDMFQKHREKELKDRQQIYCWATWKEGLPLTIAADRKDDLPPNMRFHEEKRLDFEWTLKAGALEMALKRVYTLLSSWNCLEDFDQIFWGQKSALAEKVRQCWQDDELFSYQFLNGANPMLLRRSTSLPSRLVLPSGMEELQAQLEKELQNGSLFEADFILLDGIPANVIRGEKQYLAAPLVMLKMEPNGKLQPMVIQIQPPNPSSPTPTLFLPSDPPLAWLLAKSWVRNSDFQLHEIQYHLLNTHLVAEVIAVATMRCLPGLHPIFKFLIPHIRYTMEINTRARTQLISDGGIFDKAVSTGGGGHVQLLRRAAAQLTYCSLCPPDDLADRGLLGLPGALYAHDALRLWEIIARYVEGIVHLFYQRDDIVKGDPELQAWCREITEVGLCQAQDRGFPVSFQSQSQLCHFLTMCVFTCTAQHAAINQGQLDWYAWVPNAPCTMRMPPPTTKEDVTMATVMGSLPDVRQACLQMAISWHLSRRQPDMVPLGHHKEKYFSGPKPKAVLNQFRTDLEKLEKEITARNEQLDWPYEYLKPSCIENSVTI
smiles,measurement,value
CC(Oc1ccc(Cl)cc1Cl)C(=O)Nc1ccc(S(=O)(=O)Nc2cnc3ccccc3n2)cc1 (stereo unspecified),Potency,22.6 µM (active)
